Screening data: PubChem, National Center for Advancing Translational Sciences (NCATS)
A350 fluor: compounds fluorescent in Alexa 350 spectral region; Compound autofluorescence, 340/450 nm, Alexa 350 dye-equivalents; active compounds read high; max dye-equivalent concentration, M; 59,000 tested, 11% active; in the data active means max dye-equivalent concentration above about 10 nM; inconclusive means mostly about 1.1 nM to 9.6 nM
CRE Fsk mod: CRE-bla signaling modulation under forskolin stimulation; 71,000 tested, 2.5% active; Potency, µM (highest dose often 38.2 µM), inactives show at the highest dose activity change, negative = inhibition, hits mostly activators; CHO CRE-bla reporter (cAMP response element driving beta-lactamase), forskolin EC10, beta-lactamase ratio; AID 662; active means well fitted activation curve with a large enough effect in the signal ratio, with a control signal flat, not every such curve was filed as active; inconclusive means small, poorly fitted or top-dose-only effect, or effect the other way, or a change in a side signal; the % refers to the signal ratio; further: potency means the concentration at half of the fitted maximal effect; % of control where 0% means no effect
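Cells were plated overnight at 37 °C, exposed to compound titrations plus EC10 NKH 477 for 3 h, then given CCF4 dye for 2 h at room temperature. Blue/green (460/530 nm) ratio was converted to %Activity and AC50 values calculated.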
4MU fluor: compounds fluorescent in 4-MU spectral region; compound autofluorescence, 340/450 nm, 4-MU equivalents; active compounds read high; max dye-equivalent concentration, M; 59,000 tested, 11% active; AID 589; in the data active means max dye-equivalent concentration above about 10 nM; inconclusive means mostly about 1.1 nM to 9.6 nM
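Compounds in 100 mM Tris, pH 8.0, incubated 15 min at room temperature, then fluorescence read at 340 nm excitation/450 nm emission. Signal converted to 4-MU dye-equivalent concentration using an on-plate six-point 4-MU standard curve.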
HSD17B inhib: inhibitors of human HSD17B10 dehydrogenase | Q99714 | recombinant HSD17B10, NADH fluorescence kinetic | Potency, µM (titrated, usually from 57.1 µM), inactives show at the top dose activity change, negative = inhibition, usual class: inhibitors | 75,000 tested, 7.6% active | AID 893;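 further: the protocol describes HADH2 (HSD17B10) and not the HSD17B4 of the title; potency means the concentration at half of the fitted maximal effect; on the % scale 0 is the no-effect control and ±100 the full control effect; nearly all actives have a fitted effect of over 70% in size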
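His-tagged E. coli-expressed HADH2 at 20 nM in 100 mM Tris-HCl pH 9.0 with 0.01 % Tween-20, preincubated 15 min with compound at room temperature. Reaction with 1 mM NAD+ and 90 uM beta-hydroxybutyryl coenzyme A; NADH fluorescence (360/450 nm) read kinetically over 4 min, last minus first point.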
AID923: qHTS Assay for Allosteric/Competitive Inhibitors of Caspase-1: Spectroscopic Profiling in AFC Spectral Region; Potency, µM (titrated, usually from 57.5 µM), inactives show at the highest dose fluorescence increase, usual class: activators; compound fluorescence, AFC spectral region (405/520 nm); 75,000 tested, 1.1% active; further: potency means the concentration at half of the fitted maximal effect; 0% is about no effect
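Compound autofluorescence profiled at 405 nm ex/520 nm em during kinetic caspase 1 run (50 nM enzyme, 5 uM Ac-WEHD-AFC, HEPES pH 7.5, 10 mM DTT). Titration up to 57 uM; baseline from regression intercept, normalized to AFC standard curve.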
HADH2 inhib: blocks human hydroxyacyl-CoA dehydrogenase type II; Q99714; recombinant HADH2, NADH fluorescence, beta-hydroxybutyryl-CoA; Potency, µM (series often up to 57.1 µM), inactives show at the highest dose activity change, negative = inhibition, hits mostly inhibitors; 73,000 tested, 3.4% active; AID 886; further: potency means the concentration at half of the fitted maximal effect; on the % scale 0 is the no-effect control and ±100 the full control effect; nearly all actives have a fitted effect of over 60% in size
Target sequence (Q99714 whole entry, looked up, one chain of several): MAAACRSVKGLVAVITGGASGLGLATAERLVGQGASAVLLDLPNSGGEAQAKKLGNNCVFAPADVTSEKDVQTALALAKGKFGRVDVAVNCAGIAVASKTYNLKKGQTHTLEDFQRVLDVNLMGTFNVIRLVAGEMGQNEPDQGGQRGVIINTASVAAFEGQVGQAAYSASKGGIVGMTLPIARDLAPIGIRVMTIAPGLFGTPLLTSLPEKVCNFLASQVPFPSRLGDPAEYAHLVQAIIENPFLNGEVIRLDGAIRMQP
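Buffer 100 mM Tris-HCl pH 9.0/0.01% Tween-20; HADH2 20 nM; NAD+ 1 mM; beta-hydroxybutyryl-CoA 90 uM (all final). 15 min cpd preincubation, RT.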
Active calls of the source: *; i = inactive; ? = inconclusive; nt = no result given; ! = not active in a repeat; [ ] = remark or other dose. The list is not random: actives were taken first. Their share in the collection is about 14%. Unless noted, the call rests on the fitted dose curve; in most records, active means well fitted curve in the direction sought with a large enough effect; inconclusive means small, poorly fitted or top-dose-only effect, or another doubt; inactive means no such curve, though single readings can be large; an effect the other way counts as inactive or inconclusive.

SMILES	A350 fluor	CRE Fsk mod	4MU fluor	HSD17B inhib	AID923	HADH2 inhib
CCN(CC)c1ncnc2c1ncn2[C@@H]1O[C@@H](COP(=O)(O)OP(=O)(O)C(Br)(Br)P(=O)(O)O)[C@H](O)[C@@H]1O	i	-1.9%	i	4.7%	-3.8%	2.8%
COC(=O)[C@@]1(Cc2ccccc2)[C@H]2c3cc(C(=O)N(C)C)[nH]c3C[C@H]2CN1C(=O)c1ccccc1	nt	?	nt	-4.4%	0.0%	-4.0%
COC(=O)c1cc(COc2cc(C)cc3oc(=O)c4c(c23)CCC4)c(C)o1	?	?	2.86e-08M*	12.6µM*	-0.2%	28.8%
C[C@@H](CO)NC(=O)[C@H]1C=C2c3cccc4[nH]cc(c34)C[C@H]2N(C)C1	?	?	?	nt	nt	39.8µM*
CC[C@@H](CO)NC(=O)[C@H]1C=C2c3cccc4[nH]cc(c34)C[C@H]2N(C)C1	nt	-24.0%	nt	31.6µM*	13.1%	31.6µM*
COc1ccc(C(=O)O)cc1OC	nt	nt	nt	0.6%	-0.6%	nt
CC1COC2=C1C(=O)C(=O)c1c2ccc2c1CCCC2(C)C (centres undefined)	nt	nt	nt	25.1µM*	6.3%	nt
CCOC(=O)C(C)Oc1cc(C)cc2oc(=O)c3c(c12)CCCC3 (centres undefined)	i	?	i	25.1µM*	-1.6%	31.2%
COc1cc2c(c(OC)c1OC)-c1ccc(O)c(=O)cc1[C@H](N)CC2	1.33e-08M*	-9.0%[17.1 µM]	1.5e-08M*	-5.0%[25.6 µM]	-1.3%[25.7 µM]	-16.2%[25.6 µM]
COc1cc(-c2ccc(N)c(OC)c2)ccc1N	nt	?	nt	-26.9%	-0.2%	31.6µM*
CC1CC(=O)O1 (centres undefined)	nt	-9.0%	nt	0.0%	3.6%	-0.7%
Nc1ccccc1	nt	-7.7%	nt	-2.5%	-0.7%	5.3%
CCc1ccccc1NC(=O)CSc1nnc([C@@H](N)Cc2c[nH]c3ccccc23)o1	i	-3.3%	i	-8.8%	5.3%	-6.8%
NC(=O)CN1C[C@@H](O)CC1=O	i	-3.6%	i	2.1%	-2.7%	11.4%
FC(F)(F)c1nc2ccc(SSc3ccc4nc(C(F)(F)F)[nH]c4c3)cc2[nH]1	i	3.4%[7.6 µM]	i	3.16µM*	-1.0%[11.5 µM]	1µM*
CN1C(=O)c2ccccc2Sc2ccc(C(=O)N3CCC4(CC3)OCCO4)cc21	i	?	i	11.3%	1.1%	0.1%
Oc1ccc2c3c1O[C@@H]1c4[nH]c5c(c4C[C@@]4(O)[C@@H](C2)N(CC2CC2)CC[C@]314)C[C@]1(O)[C@@H]2Cc3ccc(O)c4c3[C@@]1(CCN2CC1CC1)[C@H]5O4	5.23e-08M*	-3.1%	1.25e-07M*	-8.9%	-0.7%	?
C=CCn1c(O)c(C(CC)=NCCCO)c(=O)[nH]c1=O	?	22.5%	1.45e-08M*	5.6%	0.2%	-3.1%
CN1C[C@H](CO)C=C2c3cccc4[nH]cc(c34)C[C@@H]21	3.87e-08M*	-12.0%[17.1 µM]	4.34e-08M*	12.6µM*	5.1%[25.7 µM]	12.6µM*
CCCCn1c(O)c(C(CC)=Nc2ccc3c(c2)CCC3)c(=O)[nH]c1=O	i	3.1%	i	-1.7%	2.6%	?
C=CCn1c(O)c(C=Nc2ccc(OC)cc2C)c(=O)[nH]c1=O	5.55e-06M*	?	3.29e-06M*	?	2.8%	?
C[C@]12CCC(=O)C=C1CC[C@@H]1[C@@H]2CC[C@]2(C)C(=O)CC[C@@H]12	i	-4.7%	i	2.3%	-1.9%	25.1µM*!
Nc1nc(N)c(N=Nc2ccc([As](=O)(O)O)c(O)c2)c(N)n1	?	4.2%[7.6 µM]	?	-1.8%[11.4 µM]	0.7%[11.5 µM]	-4.8%[11.4 µM]
O=Nc1ccc(Nc2ccccc2)cc1	nt	?	nt	-28.6%	1.5%	3.16µM*
C[As+](C)(c1ccc(Br)c([N+](=O)[O-])c1)c1ccc(Br)c([N+](=O)[O-])c1.O=[N+]([O-])O	i	-9.7%[7.6 µM]	i	7.3%[11.4 µM]	-1.8%[11.5 µM]	-12.6%[11.4 µM]
SMILES	A350 fluor	CRE Fsk mod	4MU fluor	HSD17B inhib	AID923	HADH2 inhib
CC(=O)C1=C(O)[C@@H]2[C@@H]3c4c[nH]c5cccc(c45)C[C@@H]3C(C)(C)N2C1=O	nt	1.26µM*	nt	?	9.5%	3.4%
CCCN1CCc2cccc3c2[C@@H]1Cc1ccc(O)c(O)c1-3	1.68e-08M*	-2.1%	1.93e-08M*	20µM*	-4.2%	0.501µM*
CN(C)Cc1c[nH]c2ccccc12	?	-19.7%	?	31.6µM*!	-1.2%	?
C/C=C1\C[C@H](C)[C@](O)(CO)C(=O)OCC2=CCN3CC[C@@H](OC1=O)[C@@H]23	i	?	i	nt	nt	-21.2%
CCN(CC)C(=O)N[C@@H]1C=C2c3cccc4[nH]cc(c34)C[C@@H]2N(C)C1	5.96e-08M*	?	6.11e-08M*	nt	nt	25.1µM*
Cc1cc(OCC(=O)Nc2c(C)n(C)n(-c3ccccc3)c2=O)c2c3c(c(=O)oc2c1)CCC3	1.24e-08M*	-1.4%	?	-23.6%	2.3%	-0.3%
c1ccc(N=Nc2ccccc2)cc1	nt	0.7%	nt	-3.1%	-1.7%	-2.5%
COC(=O)c1ccc(COc2cc(C)cc3oc(=O)c4c(c23)CCCC4)o1	nt	?	nt	31.6µM*	-1.2%	102.9%[11.4 µM]
C[C@@]12CC(=O)[C@H]3[C@@H](CCC4=CC(=O)CC[C@]43C)[C@H]1CCC2=O	i	-7.7%[17.1 µM]	i	-3.8%[25.6 µM]	-1.5%[25.7 µM]	7.0%[25.6 µM]
N[C@H](Cn1oc(=O)[nH]c1=O)C(=O)O	i	0.5%	i	nt	nt	7.2%
N=C(N)SCc1ccc(Cl)c2ccccc12 (tested in a mixture with another compound)	i	-0.2%[7.6 µM]	i	6.0%[11.4 µM]	0.5%[11.5 µM]	7.4%[11.4 µM]
CC[C@@H](CO)NC(=O)[C@@H]1C=C2c3cccc4c3c(cn4C)C[C@H]2N(C)C1	1.28e-07M*	nt	1.13e-07M*	nt	nt	nt
C[C@H]1CC[C@@H]2[C@@H](C)C(=O)O[C@H]3O[C@@]4(C)CC[C@@H]1[C@]32OO4	i	0.1%	i	nt	nt	8.6%
c1nc(N2CC2)c2cnn([C@@H]3CCCCO3)c2n1	?	-20.4%[7.6 µM]	i	-0.6%[11.4 µM]	-0.1%[11.5 µM]	2.3%[11.4 µM]
CNC(Cc1c[nH]c2ccccc12)C(=O)O (centres undefined)	nt	nt	nt	-2.9%	2.8%	nt
CCC(CO)NC(=O)C1C=C2c3cccc4[nH]cc(c34)CC2N(C)C1 (centres undefined)	nt	nt	nt	25.1µM*	7.0%	nt
O=C(O)C(Cl)(Cl)Br	nt	-5.3%	nt	-0.3%	1.5%	-4.5%
